Values without a mark were called inactive. Active and inactive are the calls of the source.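 Rule for the calls: active = inhibition above about 23% in any of six single-dose repeats (limit read from the data); inactive = the rest.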
Target: Intestinal-type alkaline phosphatase (Homo sapiens) (UniProt P09923)
Experiment: suppression of intestinal alkaline phosphatase activity – biochemical, luminescence, single concentration, uHTS hits, confirmation (AID 434927);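 note: plate controls were DMSO wells with enzyme for no effect and wells lacking enzyme for full effect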
Conditions: purified human IAP, CDP-Star luminescence, 30 min; at 8.3 µM; hits give high values

Sequence of Intestinal-type alkaline phosphatase (Homo sapiens) (P09923 whole entry, looked up): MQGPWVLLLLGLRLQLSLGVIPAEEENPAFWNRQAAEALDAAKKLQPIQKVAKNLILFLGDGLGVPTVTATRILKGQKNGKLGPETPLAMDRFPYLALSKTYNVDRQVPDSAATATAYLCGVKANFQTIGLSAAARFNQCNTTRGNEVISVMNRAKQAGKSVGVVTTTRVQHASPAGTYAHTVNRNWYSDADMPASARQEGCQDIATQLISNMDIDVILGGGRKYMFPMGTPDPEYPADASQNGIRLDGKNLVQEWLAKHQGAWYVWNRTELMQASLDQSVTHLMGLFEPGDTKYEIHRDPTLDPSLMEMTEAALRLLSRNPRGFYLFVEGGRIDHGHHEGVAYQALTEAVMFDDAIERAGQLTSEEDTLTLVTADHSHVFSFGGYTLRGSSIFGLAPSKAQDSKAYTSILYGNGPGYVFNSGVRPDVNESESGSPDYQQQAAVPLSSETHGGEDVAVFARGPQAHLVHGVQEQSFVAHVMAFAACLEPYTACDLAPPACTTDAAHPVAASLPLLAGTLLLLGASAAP

Compound | inhibition
CC(C)CCNC(=O)C1CCN(C(=O)N(C)C)CC1 | 88.2% (active)
O=C(O)c1ccccc1C(=O)Nc1cc(-c2ccccc2)[nH]n1 | 61.7% (active)
C[C@@H](NC(=O)c1[nH]cnc1C(=O)Nc1ccon1)c1ccccc1 | -80%
Nc1ccc(-c2c3ccc(=O)cc-3oc3cc(O)ccc23)cc1C(=O)O | 64.5% (active)
CC(C)CC(=O)NC(=S)NNC(=O)c1ccc(NC(=O)C2CCCCC2)cc1 | 62.1% (active)
NC(CO)C(=O)NNCc1ccc(O)c(O)c1O (stereo not drawn) | -60.9%
O=C(NNc1ncnc2c1cnn2-c1ccc(F)cc1)c1ccco1 | -47.2%
CN1CCN(CCNC(=O)Cn2c(=O)c3cccn3c3ccc(F)cc32)CC1 | 35.4% (active)
COc1cccc(-c2nc(CS(=O)(=O)CC(=O)Nc3cc(OC)ccc3OC)c(C)o2)c1 | 31.5% (active)
CN(Cc1ccccc1)C(=O)Nc1ccc(Cl)cc1 | -58.7%
CCCn1c(/C=C/c2ccccc2)nc2ccccc21 | 36.8% (active)
O=C(NCCCN1CCOCC1)c1ccc2c(c1)N(Cc1ccc(Cl)cc1)C(=O)c1ccccc1S2=O (stereo not drawn) | -47.5%
Cc1cccc(NS(=O)(=O)c2cccc(C(=O)NNC(=O)c3ccccc3O)c2)c1 | 29.2% (active)
O=C(N/N=C/c1cccc([N+](=O)[O-])c1)c1nc2ccccc2c(=O)[nH]1 | 33.3% (active)
COc1ccc(O)c(/C=N/NC(=S)NCCc2ccccc2)c1 | -91.2%
COc1ccc(CC2CC(=O)N(c3ccc(C)cc3)C2=O)cc1 (stereo not drawn) | 23.2% (active)
COc1ccccc1N(C)S(=O)(=O)c1ccc(Cl)c(C(=O)NNC(=O)c2ccccc2O)c1 | 59.4% (active)

Compound | inhibition
CCOC(=O)c1cnc(SCC(=O)c2ccccc2)nc1N | -436%
CCOC(=O)c1c(NC(=O)Cn2cc([N+](=O)[O-])cn2)sc2c1CCC2 | -90.5%
C/C(=N/NC(=O)c1ccc(Cn2cccn2)o1)c1cccc(NC(=O)c2ccncc2)c1 | -101%
Cc1ccc(S(=O)(=O)NCCC(=O)NNC(=O)COc2ccc(Br)cc2)cc1C | 41% (active)
COc1ccccc1CN1CCC(n2nccc2NC(=O)CCCc2ccccc2)CC1 | -112%
COc1ccc2nc3cc(Cl)ccc3c(Nc3cc(CN4CCCC4)c(O)c(CN4CCCC4)c3)c2n1 | -60.1%
CC1=NN(Cc2ccccc2)C(=O)/C1=C\c1ccc(N(C)C)cc1 | 65.6% (active)
COC(=O)c1ccccc1-c1c2ccc(=N)cc-2oc2cc(N)ccc12 | 34.6% (active)
CC(=O)N1CCOc2ccc(S(=O)(=O)N3CCCC(C)C3)cc21 (stereo not drawn) | 54% (active)
O=C(COc1ccc2ccccc2c1Br)N1CCCCC1 | -50.2%
CCC1CCCCN1C1Sc2ccc(C(=O)OC)cc2NC1=O (stereo not drawn) | -69.1%
O=Nc1[nH]c(=O)c(/C=C(\O)c2ccccc2)nc1NO | -84.9%
C=CCN1C(=O)C2(NNc3ccccc3O2)c2ccccc21 (stereo not drawn) | -92.8%
O=C(COc1ccccc1Cl)N1CCN(c2ccc([N+](=O)[O-])c(N3CCCCC3)c2)CC1 | -60.9%
c1ccc(Nc2ccnc(Nc3ccccc3)n2)cc1 | -43.5%
COc1cc(/C=C(\C#N)C(=O)c2ccc(O)c(O)c2)cc(I)c1O | 40.4% (active)

Reference: PubChem BioAssay AID434927 (Sanford-Burnham Center for Chemical Genomics, 2010)
